Measurements as given in the supplement of paper PMC13380429.

Key:
[1] = system: Vero E6 infected with SARS-CoV-2; assay: morphology score (similarity to uninfected cells); higher = more like uninfected cells; conditions: 24 h
[2] = system: Vero E6 infected with SARS-CoV-2; assay: SARS-CoV-2 infection rate relative to infected DMSO; higher = more infection, active = 60 or less; conditions: 24 h

Row | Structure (SMILES) | morphology score [1] | SARS-CoV-2 infection rate [2]
1 | C1CCC(C(CC2CCCCN2)C2CCCCC2)CC1 (configuration not stated) [perhexiline] (0.833333 µM) | -0.219 | 114% (inactive)
2 | CC(=O)N(OCc1ccccc1)[C@@H]1c2cc(C#N)ccc2OC(C)(C)[C@H]1O (10 µM) | 0.159 | 97.5% (inactive)
3 | Nc1nccc(-c2c(-c3ccc(F)cc3)ncn2C2CCCCC2)n1 (0.833333 µM) | 0.197 | 103% (inactive)
4 | Cc1c(C(=O)NC2CCCCC2)sc2nc3ccc(N)cc3n12 (10 µM) | 0.0842 | 105% (inactive)
5 | CC(=O)Nc1ccc(OC(C)=O)cc1 [diacetamate] (10 µM) | 0.116 | 99.5% (inactive)
6 | O=C(O)C(O)Cc1ccc(O)c(O)c1 (configuration not stated) [sodium-danshensu] (10 µM) | 0.114 | 106% (inactive)
7 | O=C(O)c1ccc(O)c2ncccc12 (10 µM) | 0.022 | 102% (inactive)
8 | CCc1cccc2c3c([nH]c12)C(CC)(CC(=O)O)OCC3 (configuration not stated) [etodolac] (10 µM) | -0.0116 | 115% (inactive)
9 | FC(F)(F)C(F)(F)C(F)(F)N(C(F)(F)C(F)(F)C(F)(F)F)C(F)(F)C(F)(F)C(F)(F)F [perfluamine] (10 µM) | 0.16 | 92.5% (inactive)
10 | CCCc1nc(C(C)(C)O)c(C(=O)OCc2oc(=O)oc2C)n1Cc1ccc(-c2ccccc2-c2nnn[nH]2)cc1 [olmesartan-medoxomil] (10 µM) | -0.0296 | 116% (inactive)
11 | Cc1cccc(C)c1-n1c(=O)c2cnc(Nc3ccc(N4CCN(C)CC4)cc3)nc2n2c3ccccc3nc12 (0.833333 µM) | -0.0551 | 104% (inactive)
